PubChem BioAssay (NCATS)
Records with an inconclusive call do not appear. Unmarked numbers belong to inactive results. Activity calls are given as the source filed them. The call rests on the fitted dose curve; in most records, active means well fitted cell-killing curve with a large enough effect; inconclusive means small, poorly fitted or top-dose-only effect, or effect the other way; inactive means flat fitted curve, though single readings scatter.

tested on: CASKI; assay: Primary qHTS to identify gynecologic anti-cancer compounds using libraries of approved drugs and bioactive compounds (AID 1345084); conditions: Gynecologic cancer cell panel viability, ATPlite luminescence, 48 h; series mostly up to 57.5 µM; activity change, negative = cytotoxicity: at the top concentration; further: nearly all actives have a fitted effect of over 55% in size
Procedure, shortened: (§1)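 Luminescence from the ATPlite ATP-monitoring reagent indicates viable cell number; lower signal means cytotoxicity. Cells received compound 16 h after seeding and were exposed for 48 h across five concentrations.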
On the % scale 0 is the no-effect control and ±100 the full control effect; potency means the concentration at half of the fitted maximal effect.

| Structure (SMILES) | activity change, negative = cytotoxicity [%] | Potency |
| --- | --- | --- |
| CC1=C(C(=O)O)N2C(=O)[C@@H](NC(=O)[C@H](N)c3ccc(O)cc3)[C@H]2SC1 | 0.843 |  |
| Nc1ccc(C(=O)Nc2ccccc2N)cc1 | -19.8 |  |
| CN(C/C=C/c1ccccc1)Cc1cccc2ccccc12 | -10.7 |  |
| C=C(CC)C(=O)c1ccc(OCC(=O)O)c(Cl)c1Cl | -4.04 |  |
| O=C1OC(c2ccc(O)cc2)(c2ccc(O)cc2)c2ccccc21 | 4.09 |  |
| NC(=NCCCCCCN=C(N)/N=C(\N)Nc1ccc(Cl)cc1)/N=C(\N)Nc1ccc(Cl)cc1 | -27.6 |  |
| COc1cccc2c1C(=O)c1c(O)c3c(c(O)c1C2=O)C[C@@](O)(C(C)=O)C[C@@H]3O[C@H]1C[C@H](N)[C@H](O)[C@H](C)O1 |  | 0.708 µM (active) |

tested on: Es-2; assay: as above; conditions: Gynecologic cancer cell panel viability, ATPlite luminescence, 48 h; series mostly up to 57.5 µM; activity change, negative = cytotoxicity: at the top concentration
Procedure, shortened: as §1

| Structure (SMILES) | activity change, negative = cytotoxicity [%] | Potency |
| --- | --- | --- |
| Cc1cc(N)c2cc(NC(=O)Nc3ccc4nc(C)cc(N)c4c3)ccc2n1 | -19.8 |  |
| C[n+]1c2cc(N)ccc2cc2ccc(N)cc21 (tested in a mixture with another compound) |  | 15.8 µM (active) |
| COc1ccc(OC)c(C(O)CNC(=O)CN)c1 (configuration not stated) | -1.25 |  |
| N[C@H](Cc1c[nH]c2ccccc12)C(=O)O | 16.1 |  |
| O=C(Nc1ccc(Oc2ccc(Cl)cc2)c(Cl)c1)c1cc(I)cc(I)c1O | -20.2 |  |
| CN(C)C(=S)SC(=S)N(C)C | -2.93 |  |
| CCOc1ccc2nc3cc(N)ccc3c(N)c2c1 | -20.1 |  |
| CCC(C(=O)OCCN(CC)CC)c1ccccc1 (configuration not stated) | 1.47 |  |
| CCCN1CCCC[C@H]1C(=O)Nc1c(C)cccc1C | 3.74 |  |
| COc1cc(-c2ccc(=O)[nH]n2)ccc1OC(F)F | -16.4 |  |
| Oc1ccc(O)cc1 | -6.39 |  |
| CN1CCCC(CC2c3ccccc3Sc3ccccc32)C1 (configuration not stated) | -4 |  |
| OC[C@H]1O[C@@H](n2cnc3c(=S)nc[nH]c32)[C@H](O)[C@@H]1O |  | 3.55 µM (active) |
| CC(C)(C)CC(C)(C)c1ccc(OCCOCC[N+](C)(C)Cc2ccccc2)cc1 | -0.557 |  |
| CO/N=C1\CN(c2nc3c(cc2F)c(=O)c(C(=O)O)cn3C2CC2)CC1CN (configuration not stated) | -7.88 |  |
| C/C=C(/C(=C/C)c1ccc(O)cc1)c1ccc(O)cc1 | 0.167 |  |
| CCCCCCCCCCCCCCCC[N+](C)(C)CC |  | 28.2 µM (active) |
| CC(=O)Oc1ccc(C(c2ccc(OC(C)=O)cc2)c2ccccn2)cc1 | -4.54 |  |
| Cc1ccc(O)c2ncccc12 | 16.9 |  |
| Cc1c(C)n(CCN(C)C)c2ccc(C(=O)OCCN(C)C)cc12 | -0.762 |  |
| CC1=C(C(=O)O)N2C(=O)[C@@H](NC(=O)[C@H](N)c3ccc(O)cc3)[C@H]2SC1 | -8.76 |  |
| CN(C/C=C/c1ccccc1)Cc1cccc2ccccc12 | -16.8 |  |
| C=C(CC)C(=O)c1ccc(OCC(=O)O)c(Cl)c1Cl | -23.4 |  |
| O=C1OC(c2ccc(O)cc2)(c2ccc(O)cc2)c2ccccc21 | 3.42 |  |
| COc1cc(C=C2CCC/C(=C\c3ccc(O)c(OC)c3)C2=O)ccc1O | -10.5 |  |
| NC(=NCCCCCCN=C(N)/N=C(\N)Nc1ccc(Cl)cc1)/N=C(\N)Nc1ccc(Cl)cc1 | -25.6 |  |
| COc1cccc2c1C(=O)c1c(O)c3c(c(O)c1C2=O)C[C@@](O)(C(C)=O)C[C@@H]3O[C@H]1C[C@H](N)[C@H](O)[C@H](C)O1 |  | 0.708 µM (active) |

tested on: HeLa; assay: as above; conditions: Gynecologic cancer cell panel viability, ATPlite luminescence, 48 h; series mostly up to 57.5 µM; activity change, negative = cytotoxicity: at the top concentration
Procedure, shortened: as §1

| Structure (SMILES) | activity change, negative = cytotoxicity [%] | Potency |
| --- | --- | --- |
| Cc1cc(N)c2cc(NC(=O)Nc3ccc4nc(C)cc(N)c4c3)ccc2n1 | -11.2 |  |
| C[n+]1c2cc(N)ccc2cc2ccc(N)cc21 (tested in a mixture with another compound) |  | 8.91 µM (active) |
| COc1ccc(OC)c(C(O)CNC(=O)CN)c1 (configuration not stated) | 7.84 |  |
| Cc1c(C(C)C)c(=O)n(-c2ccccc2)n1C | -4.84 |  |
| N[C@H](Cc1c[nH]c2ccccc12)C(=O)O | -13.8 |  |
| O=C(Nc1ccc(Oc2ccc(Cl)cc2)c(Cl)c1)c1cc(I)cc(I)c1O | -9.73 |  |
| CN(C)C(=S)SC(=S)N(C)C | 0.422 |  |
| CCOc1ccc2nc3cc(N)ccc3c(N)c2c1 | -25 |  |
| CCC(C(=O)OCCN(CC)CC)c1ccccc1 (configuration not stated) | -3.88 |  |
| CCCN1CCCC[C@H]1C(=O)Nc1c(C)cccc1C | 5.52 |  |
| Oc1ccc(O)cc1 | 6.87 |  |
| CN1CCCC(CC2c3ccccc3Sc3ccccc32)C1 (configuration not stated) | 0.69 |  |
| OC[C@H]1O[C@@H](n2cnc3c(=S)nc[nH]c32)[C@H](O)[C@@H]1O |  | 3.16 µM (active) |
| O=c1c(-c2ccccc2)c1-c1ccccc1 | -10.3 |  |
| CC(C)(C)CC(C)(C)c1ccc(OCCOCC[N+](C)(C)Cc2ccccc2)cc1 | -27.1 |  |
| CO/N=C1\CN(c2nc3c(cc2F)c(=O)c(C(=O)O)cn3C2CC2)CC1CN (configuration not stated) | -21.6 |  |
| C/C=C(/C(=C/C)c1ccc(O)cc1)c1ccc(O)cc1 | 15.1 |  |
| CCCSS/C(CCO)=C(\C)N(C=O)Cc1cnc(C)nc1N | -2.86 |  |
| CCCCCCCCCCCCCCCC[N+](C)(C)CC |  | 28.2 µM (active) |
| Cc1ccc(O)c2ncccc12 | 3.16 |  |
| Cc1c(C)n(CCN(C)C)c2ccc(C(=O)OCCN(C)C)cc12 | -2.46 |  |
| Oc1c(I)cc(Cl)c2cccnc12 | -23.2 |  |
| CC1=C(C(=O)O)N2C(=O)[C@@H](NC(=O)[C@H](N)c3ccc(O)cc3)[C@H]2SC1 | -2.59 |  |
| CCCCC(CC)CN=C(N)NC(N)=NCCCCCCN=C(N)NC(N)=NCC(CC)CCCC (configuration not stated) |  | 17.8 µM (active) |
| CN(C/C=C/c1ccccc1)Cc1cccc2ccccc12 | -4.64 |  |
| C=C(CC)C(=O)c1ccc(OCC(=O)O)c(Cl)c1Cl | 16.1 |  |
| O=C1OC(c2ccc(O)cc2)(c2ccc(O)cc2)c2ccccc21 | -1.19 |  |
| COc1cccc2c1C(=O)c1c(O)c3c(c(O)c1C2=O)C[C@@](O)(C(C)=O)C[C@@H]3O[C@H]1C[C@H](N)[C@H](O)[C@H](C)O1 |  | 4.47 µM (active) |
